CYP2C9 inhib: blockers of cytochrome P450 2C9 activity – biochemical, luminescence, ADME assay, primary screen. P11712. CYP2C9 Supersomes, luciferin-H conversion. hit rate 20% among 96,000. inhibition, % at 5 µM;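 active means blocking of liver enzyme CYP2C9 beyond about 50% at 5 µM, limit read from the data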
CYP2C19 inhib: blockers of cytochrome P450 2C19 activity – biochemical, luminescence, ADME assay, primary screen; P33261; CYP2C19 Supersomes, luciferin-H EGE luminescence, 30 min; inhibition, % at 5 µM; hit rate 21% among 96,000; AID 778, 2007;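 active means CYP2C19 inhibition above a set limit at 5 µM in the primary screen, cut at about 50% in these data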;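 further: plate controls were negative control wells for no effect and 2.5 mM tranylcypromine positive control for full effect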
Target sequence (P33261 whole entry, looked up): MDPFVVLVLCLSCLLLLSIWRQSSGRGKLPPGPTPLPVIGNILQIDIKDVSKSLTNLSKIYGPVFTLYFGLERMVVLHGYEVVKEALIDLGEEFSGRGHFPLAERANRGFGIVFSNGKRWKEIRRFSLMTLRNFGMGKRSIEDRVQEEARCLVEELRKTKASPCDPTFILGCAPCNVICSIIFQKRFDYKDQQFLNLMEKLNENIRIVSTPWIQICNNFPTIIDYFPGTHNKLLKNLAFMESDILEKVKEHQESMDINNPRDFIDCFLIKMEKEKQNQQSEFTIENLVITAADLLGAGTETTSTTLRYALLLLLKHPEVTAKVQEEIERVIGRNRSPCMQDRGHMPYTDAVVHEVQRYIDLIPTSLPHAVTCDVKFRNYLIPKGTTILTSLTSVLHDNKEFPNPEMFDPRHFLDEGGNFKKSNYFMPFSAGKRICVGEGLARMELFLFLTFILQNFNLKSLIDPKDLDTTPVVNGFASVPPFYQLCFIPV
CYP2C9 activ: human CYP2C9 activators, primary screen, biochemical, luminescence. Cytochrome P450 2C9 (Homo sapiens), P11712. recombinant CYP2C9, luciferin-H conversion; active compounds read high; factor 1 = untreated enzyme, 0 = blocked. activation factor at 5 µM. hit rate 1.4% among 96,000;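 active means activation factor of 2 or more for CYP2C9 at a 5 µM dose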;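 further: 0 = sulfaphenazole-blocked wells and 1 = vehicle-only wells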
PostGolgi yeast: phenotypic screen on post-Golgi transport, primary screen; post-Golgi transport phenotypic cell assay; inhibition, % at 10 µM; hit rate 0.9% among 98,000; AID 739, 2007;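 further: yeast cells grown in 1536-well plates; yeast grown about 18 h at 30C before absorbance read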
CYP2C19 act: human CYP2C19 activators, primary screen, biochemical, luminescence; activation factor at 5 µM; 96,000 tested, under 10 active; recombinant CYP2C19, luciferin-H EGE luminescence; active compounds read high; 0 = fully inhibited enzyme, 1 = untreated enzyme; AID 1025, 2008;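 active means activation factor of at least 2 at 5 µM in the primary screen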;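 further: 0 = wells with 2.5 mM tranylcypromine and 1 = vehicle-only wells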
PostGolgi ctrl: growth inhibition of yeast control strain, primary screen, counter-screen for post-Golgi transport modulator project; hit rate 5% among 98,000; inhibition, % at 10 µM; efflux-deficient yeast background strain, growth absorbance A615, 16 h
The depositor's hits bear a star. A selection: hits, their analogues and other compounds. The true share with any hit is near 32%. Unless noted, no stated cut-off is given here; in the data, active means inhibition above about 30%; inactive means the rest.

SMILES	CYP2C9 inhib	CYP2C19 inhib	CYP2C9 activ	PostGolgi yeast	CYP2C19 act	PostGolgi ctrl
CCOC(=O)c1c(N)sc2c1CCC(C)C2 (centres undefined)	6	9	0.9	8	0.9	12
C/C(Cn1nc([N+](=O)[O-])cc1C)=N\NC(=O)c1cccc(Br)c1	8	59*	0.9	-2	0.4	6
Clc1ccc(CSc2nnc(-c3ccc4c(c3)OCO4)o2)cc1	50*	21	0.5	-1	0.8	9
Oc1ccc(C=Nc2ccc3ncccc3c2)c(O)c1	48	56*	0.5	-2	0.4	2
c1ccc(N2CCN(c3nnc(Cc4cccnc4)c4ccccc34)CC2)nc1	26	53*	0.7	0	0.5	25
Cc1ccc2c(c1)cc(CN(Cc1cccs1)C(=O)c1ccco1)c1nnnn12	18	5	0.8	6	0.9	42*
CCSC(C)CC1C/C(=N/O)c2c(CC)noc2C1 (centres undefined)	94*	90*	0.1	1	0.1	14
Cc1ccc2c(c1)N(CC(=O)NC1CCC(C)CC1)C(=O)CO2 (centres undefined)	-6	62*	1.1	12	0.4	5
Cc1cc2n(n1)C(c1ccc3c(c1)OCO3)Nc1c(C)cccc1-2 (centres undefined)	92*	98*	0.1	-1	0	17
CC1CN(c2c3c(nc4ncnn24)CCCC3)CC(C)O1 (centres undefined)	-5	-12	1	-2	1.1	-2
CC1(C)CC(=O)c2c(O)cc(OCc3ccc([N+](=O)[O-])cc3)cc2O1	3	-4	1	-2	1	12
CC(Cc1ccccc1)N/C=C1\CC(=O)NC1=O (centres undefined)	-11	-11	1.1	4	1.1	13
Cc1noc(NS(=O)(=O)c2ccc(N/C=C\C(=O)c3ccc4c(c3)OCO4)cc2)c1C	0	-4	1	-7	1	38*
Cc1ccc(C(c2nnnn2Cc2cccs2)N2CCN(C(=O)c3ccco3)CC2)cc1 (centres undefined)	48	71*	0.5	0	0.3	22
O=C(Nc1nnc(C2CC2)s1)c1cc(-c2ccccc2)nn1-c1ccccc1	34	21	0.7	39*	0.8	25
O=C(NC1CCCCC1)C(c1ccccc1)N(C(=O)Cc1ccsc1)c1ccccc1 (centres undefined)	1	-4	1	19	1	-2
O=C(NCCc1ccccc1)c1cc(S(=O)(=O)N2CCOCC2)ccc1F	54*	6	0.5	6	0.9	0
COC(=O)/C=C1/N/C(=N\c2nc(C)cc(C)n2)N(c2ccc(C)c(C)c2)C1=O	28	0	0.7	-6	1	4
Cc1ccc(CN(c2ccc(C(=O)Nc3ccc4c(c3)OCO4)cc2)S(C)(=O)=O)cc1	40	44	0.6	2	0.6	18
COc1cc2oc3ccccc3c2cc1N(CC(=O)N(C)C)S(=O)(=O)c1ccccc1	30	40	0.7	3	0.6	-2
COc1ccc(NS(=O)(=O)Cc2ccccc2)cc1OC	-28	36	1.3	15	0.6	-3
FC(F)(F)c1cccc(-n2cccc2/C=N/n2cnnc2)c1	20	44	0.8	-2	0.6	0
CCCCNC(=O)C1CCCN1C(=O)Nc1cccc(OC)c1 (centres undefined)	-8	-7	1.1	8	1.1	9
CCC(C)(C)NC(=O)C(c1ccco1)N(C(=O)c1csnn1)c1cccc(F)c1 (centres undefined)	-10	13	1.1	4	0.9	11
O=C(NCCO)C1CCN(S(=O)(=O)c2ccc(F)cc2)CC1	-5	-8	1	-4	1.1	6
SMILES	CYP2C9 inhib	CYP2C19 inhib	CYP2C9 activ	PostGolgi yeast	CYP2C19 act	PostGolgi ctrl
CCc1ccccc1N(C(=O)c1cccs1)C1C=CS(=O)(=O)C1 (centres undefined)	14	71*	0.9	-11	0.3	-2
COc1nc(NC(C)=O)nc(C)c1Br	1	0	1	4	1	-3
O=C(CCCc1ccccc1)NCCN1CCOCC1	0	40	1	3	0.6	-3
CCOC(=O)C(NCCCCl)c1ccccc1 (centres undefined)	5	38	1	5	0.6	-7
O=C(NC1CC1)C1CCN(c2ccc(S(=O)(=O)N3CCOCC3)cc2)CC1	74*	-2	0.3	5	1	3
Fc1ccc(-c2nnc(NC3=NCCCCC3)o2)cc1	28	56*	0.7	3	0.4	3
O=C(O)CCn1c(SCc2cccc3ccccc23)nc2ccccc21	66*	43	0.3	-12	0.6	-2
Cc1ccc(N(CC(=O)N2CCN(C3CCCCC3)CC2)S(=O)(=O)c2cccnc2)cc1	74*	31	0.3	-11	0.7	-8
CC1Cc2ccccc2N1C(=O)CSc1nnc(Cn2nnc3ccccc32)n1C (centres undefined)	-4	13	1	8	0.9	2
CC(=O)c1ccc(N(C(=O)Cc2c[nH]c3ccccc23)C(C(=O)NC2CCCCC2)c2cccs2)cc1 (centres undefined)	58*	65*	0.4	2	0.4	-3
CC(=O)C1=C(C)OC(N)=C(C#N)C1c1ccncc1 (centres undefined)	17	2	0.8	0	1	17
CCOc1ccc(NC(=O)CCN2CCN(c3ccccc3F)CC2)cc1	68*	51*	0.3	0	0.5	9
COc1ccc(OC)c(C(c2nnnn2C2CCCC2)N2CCc3ccccc3C2)c1 (centres undefined)	54*	80*	0.5	-10	0.2	23
COC(=O)c1sc(NC(=O)CSc2nc3cccnc3n2C2CCCCC2)nc1C	84*	73*	0.2	11	0.3	27
O=C1c2ccccc2C(Nc2cccnc2)N1Cc1ccccc1 (centres undefined)	25	47	0.7	-1	0.5	3
CCOc1ccccc1N(CC(=O)NC1CCCCC1)S(C)(=O)=O	20	34	0.8	-2	0.7	12
CC(C)(C)n1nc2c(c1NC(=O)COc1ccc3ccccc3c1)CS(=O)C2 (centres undefined)	10	35	0.9	-5	0.7	-2
Cc1cccc(NC(=O)CSc2nnc(CSc3nc(C)cc(C)n3)o2)c1	44	89*	0.6	13	0.1	9
CCCn1cnc2sc(C(N)=O)c(C)c2c1=O	18	12	0.8	-11	0.9	7
